Reference: publication PMC12751014, “Non-Catalytic Inhibitors of the p38/MK2 Interface: Repurposing Approved Drugs to Target Neuroinflammation in Alzheimer’s Disease” (Journal of Medicinal Chemistry, 2025)
In all, about 1,900 compounds went through this assay and about 50 (3%) showed an effect of 50% or more. The entries come from a sample that favours strong results as a whole.

What follows are compounds tested against p38/MK2 protein–protein interaction (VF-p38α / GST-MK2) (Homo sapiens, UniProt Q16539) (assay: primary screen, percent of control activity; higher = less effect of the substance).
Parameters: species or system HEK293T cell lysate transfected with VF-p38α and GST-MK2; unclear (methods say 'quintuplet replicates')
Protocol: The TR-FRET assay was conducted in a 1536-well plate (Corning, catalog no. 3724) with HEK293T cell lysate transfected with VF-p38α and GST-MK2. Cell-lysate concentration was optimized with a titration experiment. Anti-Flag-Tb and anti-GST-d2 antibodies (Revvity, catalog no. 61FGBTLB) were used to couple p38α and MK2, respectively. A multiple-drop Combi dispenser (Thermo Scientific) combined reaction mixtures in quintuplet replicates. The TR-FRET signals were measured using a BMG Labtech PHERAstar FSX plate reader and normalized to the percent of DMSO control.

p38/MK2 protein–protein interaction (VF-p38α / GST-MK2), sequence (Q16539 2-360 limits assumed): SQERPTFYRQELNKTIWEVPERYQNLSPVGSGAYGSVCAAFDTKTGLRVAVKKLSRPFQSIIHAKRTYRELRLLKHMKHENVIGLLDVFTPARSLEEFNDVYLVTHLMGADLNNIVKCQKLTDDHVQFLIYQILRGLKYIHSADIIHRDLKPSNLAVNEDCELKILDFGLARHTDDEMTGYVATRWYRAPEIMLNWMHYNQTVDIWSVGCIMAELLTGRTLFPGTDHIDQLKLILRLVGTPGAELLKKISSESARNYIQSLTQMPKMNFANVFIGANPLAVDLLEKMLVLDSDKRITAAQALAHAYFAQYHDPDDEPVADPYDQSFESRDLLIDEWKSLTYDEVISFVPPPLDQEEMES

| Structure (SMILES) | Pct of control [%] |
| --- | --- |
| CC(=O)O.CC(=O)O.CCC(C)CC(C)CCCCCCCCC(=O)NC1CC(O)C(NCCN)NC(=O)C2C(O)CCN2C(=O)C(C(O)CCN)NC(=O)C(C(O)C(O)c2ccc(O)cc2)NC(=O)C2CC(O)CN2C(=O)C(C(C)O)NC1=O (stereo not drawn) | 114 |
| COc1cc(=C2C=c3ccccc3=N2)[nH]c1=Cc1[nH]c(C)cc1C.CS(=O)(=O)O | 37.5 |
| CC1OC(Oc2c(-c3cc(O)c(O)c(O)c3)oc3cc(O)cc(O)c3c2=O)C(O)C(O)C1O (stereo not drawn) | 74 |
| CC1C=CC=CCCC=CC=CC=CC=CC(OC2OC(C)C(O)C(N)C2O)CC2OC(O)(CC(O)C(O)CCC(O)CC(O)CC(O)CC(=O)OC(C)C(C)C1O)CC(O)C2C(=O)O (stereo not drawn) | 94.3 |
| C[C@@H]1C/C=C/C=C/C=C/C=C/[C@H](O[C@@H]2O[C@H](C)[C@@H](O)[C@H](N)[C@@H]2O)C[C@@H]2O[C@](O)(C[C@@H](O)C[C@H]3O[C@@H]3/C=C/C(=O)O1)C[C@H](O)[C@H]2C(=O)O | 97.8 |
| CS(=O)(=O)O.CS(=O)(=O)O.Cc1ccc(C(=O)Nc2ccc(CN3CCN(C)CC3)c(C(F)(F)F)c2)cc1C#Cc1cnc2[nH]ncc2c1 | 73.8 |
| c1ccc(CNc2nc(NCc3ccccc3)c3ccccc3n2)cc1 | 74.5 |
| O=C(/C=C/C=C/c1ccc2c(c1)OCO2)N1CCCCC1 | 82.5 |
| O=C(O)c1ccc(N2C(=O)C(=Cc3ccc(-c4ccc([N+](=O)[O-])cc4)o3)C=C2c2ccccc2)cc1 | 24.8 |
| O=C(c1cncc(Br)c1)N1CCC(N2CCCC2)CC1 | 85.2 |
| COc1cc2nccc(Oc3ccc(NC(=O)C4(C(=O)Nc5ccc(F)cc5)CC4)cc3)c2cc1OC.O=C(O)CC(O)C(=O)O | 72.9 |
| Cc1cc(NC(=O)c2cccc(NC(=O)C=CCN(C)C)c2)ccc1Nc1nccc(-c2cccnc2)n1 | 80.7 |
| Cc1ccc(Nc2nccc(N(C)c3ccc4c(C)n(C)nc4c3)n2)cc1S(N)(=O)=O | 84.3 |
| COC(=O)Nc1nc2ccc(C(=O)c3cccs3)cc2[nH]1 | 97.5 |
| CCCCCCCCc1ccc(CCC(N)(CO)CO)cc1.Cl | 203 |
| Cc1nc(NC(=O)N2CCCC2C(N)=O)sc1-c1ccnc(C(C)(C)C(F)(F)F)c1 (stereo not drawn) | 108 |
| O=C(Oc1ccc([N+](=O)[O-])cc1)N1CCC(C(O)(c2ccc3c(c2)OCO3)c2ccc3c(c2)OCO3)CC1 | 94.2 |
| Cc1c(CN2CCN(C(=O)C(C)O)CC2)sc2c(N3CCOCC3)nc(-c3cnc(N)nc3)nc12 (stereo not drawn) | 96.8 |
| CC(=O)Nc1nc2c(Oc3cc(-c4ccc(C(F)(F)F)cc4)ncn3)cccc2s1 | 108 |
| COC(=O)Nc1nc2ccc(Sc3ccccc3)cc2[nH]1 | 96.8 |
| O=C1c2c(O)cc(O)cc2O[C@H](c2cc(O)c(O)c(O)c2)[C@H]1O | 71.3 |
| Cc1ccc(C(=O)N(CCCN)C(c2nc3cc(Cl)ccc3c(=O)n2Cc2ccccc2)C(C)C)cc1 (stereo not drawn) | 97.1 |
| COc1c(C)c(C(=O)c2ccc(N)c(C(=O)[O-])c2)n2ccccc12.[Na+] | 94 |
| Cc1cnc(NC(=O)Nc2cc(Br)c(C)cc2OCC2CNCCO2)cn1 (stereo not drawn) | 73.3 |

| Structure (SMILES) | Pct of control [%] |
| --- | --- |
| NS(=O)(=O)C#Cc1ccccc1 | 97.5 |
| Cc1ccc(CNc2ncnc3ccc(-c4ccc(CO)o4)cc23)o1 | 69.2 |
| CS(=O)(=O)c1cccc(CNc2nc(Nc3ccc4c(c3)CCC(=O)N4)ncc2C(F)(F)F)c1 | 34 |
| O=c1c(O)c(-c2cc(O)c(O)c(O)c2)oc2cc(O)cc(O)c12 | 43.2 |
| CN(C)CCCN1c2ccccc2Sc2ccc(C(F)(F)F)cc21.Cl | 95.7 |
| Br.Cc1ccc(C(=O)Cn2c3c(sc2=N)CCCC3)cc1 | 96.8 |
| C=C1C(=O)[C@]23[C@H](O)[C@H]1CC[C@H]2[C@@]12CO[C@]3(O)[C@@H](O)[C@@H]1C(C)(C)CC[C@@H]2O | 42.8 |
| CN1CCC(OC(c2ccccc2)c2ccccc2)CC1.Cl | 89.1 |
| Cl.O=S(=O)(c1cccc2cnccc12)N1CCCNCC1 | 93.6 |
| COCCOc1ccc2c(c1)ncn2-c1ccc2cccc(N3CCC(N)CC3)c2n1 | 51.7 |
| CCCCCCCCCCCC1=C(O)C(=O)C=C(O)C1=O | 42 |
| O=NN(CCCl)C(=O)NC1CCCCC1 | 82.9 |
| NC(=O)N1c2ccccc2C=Cc2ccccc21 | 93.5 |
| COc1ccccc1N1CCN(CCN(C(=O)C2CCCCC2)c2ccccn2)CC1.O=C(O)C=CC(=O)O | 97.5 |
| C[C@@H]1[C@H](O)[C@@H](C)/C=C/C=C/C=C/C=C/C=C/C=C/C=C/[C@H](O[C@@H]2O[C@H](C)[C@@H](O)[C@H](N)[C@@H]2O)C[C@@H]2O[C@](O)(C[C@@H](O)C[C@@H](O)[C@H](O)CC[C@@H](O)C[C@@H](O)CC(=O)O[C@H]1C)C[C@H](O)[C@H]2C(=O)O | 48.7 |
| CCC1OC(=O)C(C)C(OC2CC(C)(OC)C(O)C(C)O2)C(C)C(OC2OC(C)CC(N(C)C)C2O)C(C)(O)CC(C)C(=NOCOCCOC)C(C)C(O)C1(C)O (stereo not drawn) | 103 |
| CCCNC(C)C(=O)Nc1c(C)csc1C(=O)OC.Cl (stereo not drawn) | 99.8 |
| CC1(COc2ccc3c(c2)ncn3-c2ccc3cccc(N4CCC(N)CC4)c3n2)COC1 | 47.3 |
| CCCCCCCCCCCCCCCC(=O)OCC(O)C1OC(=O)C(O)=C1O (stereo not drawn) | 33.2 |
| CC(=O)OC1(C(C)=O)CCC2C3CC(C)C4=CC(=O)CCC4(C)C3CCC21C (stereo not drawn) | 87 |
| C=C(c1ccc(C(=O)O)cc1)c1cc2c(cc1C)C(C)(C)CCC2(C)C | 25.7 |
| CS(=O)(=O)N1CCc2c(-c3cnc(N)nc3)nc(N3CCOCC3)nc21 | 81.8 |
| O=C(NCC1(c2nc(-c3ccccc3)cs2)CCOCC1)c1cccc(-c2noc(C(F)(F)F)n2)c1 | 114 |
| CC(C)NC[C@H](O)COc1ccc(CCOCC2CC2)cc1.Cl [S4085] | 94.4 |
